# Measured values taken from PubChem BioAssay (NCATS).
# Records with an inconclusive call do not appear. Where a call stands in place of a potency, no number is given. Activity calls are given as the source filed them. The call rests on the fitted dose curve; in most records, active means well fitted inhibition curve with a large enough effect; inconclusive means small, poorly fitted or top-dose-only effect; inactive means flat fitted curve, though single readings scatter.
# Tested on: not listed separately
# Assay: qHTS profiling for inhibitors of Plasmodium falciparum proliferation (AID 504749); further: nearly all actives have a fitted effect of over 60% in size
# Conditions: P. falciparum in erythrocytes, SYBR Green DNA, 72 h; parasite line B
# In short: (§1)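 Infected RBCs, 0.3% parasitemia/2.5% Hct final; cpd 72 h, 37 C, 5% CO2; lysis buffer with saponin/triton/SYBR Green I, o/n RT dark; FI 485/535; norm. to artemisinin (0.29 uM) and DMSO.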
# Potency means the concentration at half of the fitted maximal effect.
row,SMILES,Potency
1,CCCCC(=O)OCC(=O)[C@]1(O)Cc2c(O)c3c(c(O)c2[C@H](OC2CC(NC(=O)C(F)(F)F)C(O)C(C)O2)C1)C(=O)c1c(OC)cccc1C3=O (some centres not stated),2510 nM (active)
2,C[C@H]1[C@@H](OC(=O)CCC(=O)O)OC2OC3(C)CC[C@H]4[C@H](C)CC[C@@H]1[C@@]24OO3 (some centres not stated),3.5 nM (active)
3,COc1cc2c(cc1O)CCN[C@@]21CS[C@H]2c3c(OC(C)=O)c(C)c4c(c3C(COC1=O)N1C2C2c3c(cc(C)c(OC)c3O)CC([C@@H]1O)N2C)OCO4 (some centres not stated),0.9 nM (active)
4,C[n+]1c2cc(N)ccc2cc2ccc(N)cc21,1000 nM (active)
5,CC[C@@]1(O)C[C@H](O[C@H]2C[C@@H](N(C)C)[C@@H](O[C@H]3C[C@@H](O)[C@@H](O[C@H]4CCC(=O)[C@@H](C)O4)[C@@H](C)O3)[C@@H](C)O2)c2c(cc3c(c2O)C(=O)c2c(O)cccc2C3=O)[C@H]1C(=O)OC,199 nM (active)
6,CCC(C(=O)O)C1OC(C(C)C(O)C(C)C(=O)C(CC)C2OC3(C=CC(O)C4(CCC(C)(C5CCC(O)(CC)C(C)O5)O4)O3)C(C)CC2C)C(C)CC1C (configuration not stated),158 nM (active)
7,COC1CC2CCC(C)[C@](O)(O2)C(=O)C(=O)N2CCCCC2C(=O)OC(C(C)CC2CCC(O)C(OC)C2)CC(=O)C(C)/C=C(/C)C(O)C(OC)C(=O)C(C)CC(C)C=CC=C/C=C\1C (some centres not stated),1410 nM (active)
8,CN[C@H](C)CCC=C(C)C,141 nM (active)

# Tested on: 3D7
# Assay: as above
# Conditions: P. falciparum in erythrocytes, SYBR Green DNA, 72 h; series mostly up to 28.7 µM
# In short: as §1
row,SMILES,Potency
1,CCCCCCCCCCCCCCCC(=O)OC[C@H](O)[C@H]1OC[C@@H](O)[C@@H]1O,inactive
2,CCCCC(=O)OCC(=O)[C@]1(O)Cc2c(O)c3c(c(O)c2[C@H](OC2CC(NC(=O)C(F)(F)F)C(O)C(C)O2)C1)C(=O)c1c(OC)cccc1C3=O (some centres not stated),1580 nM (active)
3,C[C@H]1OC(OC2C(O)[C@@H](O)C(OC3C(O)[C@@H](O)C(O)O[C@@H]3CO)O[C@@H]2CO)[C@H](O)C(O)C1N[C@H]1C=C(CO)[C@@H](O)[C@H](O)C1O (some centres not stated),inactive
4,CCN(CC)CC(=O)Nc1c(C)cc(C)cc1C,inactive
5,CC(=O)N[C@H]1[C@H](O[C@@H]2c3ccc(c(Cl)c3)Oc3cc4cc(c3O[C@@H]3O[C@H](CO)[C@@H](O)[C@H](O)C3C)Oc3ccc(cc3Cl)C[C@H]3NC(=O)[C@@H](N)c5ccc(O)c(c5)Oc5cc(O)cc(c5)[C@H](NC3=O)C(=O)N[C@H]4C(=O)N[C@H]3C(=O)N[C@@H]2C(=O)N[C@@H](C(=O)O)c2cc(O)cc(O[C@H]4O[C@H](CO)[C@@H](O)C(O)[C@@H]4O)c2-c2cc3ccc2O)O[C@H](CO)[C@@H](O)[C@@H]1O (some centres not stated),inactive
6,NC(=O)c1ncn(C2OC(CO)C(O)C2O)c1N (configuration not stated),inactive
7,C[C@H]1[C@@H](OC(=O)CCC(=O)O)OC2OC3(C)CC[C@H]4[C@H](C)CC[C@@H]1[C@@]24OO3 (some centres not stated),5 nM (active)
8,CC1(Cn2ccnn2)[C@H](C(=O)O)N2C(=O)C[C@H]2S1(=O)=O (some centres not stated),inactive
9,CN(C)CC/C=C1\c2ccccc2COc2ccc(CC(=O)O)cc21,inactive
10,CCCC(=O)O[C@]1(C(=O)COC(C)=O)CC[C@H]2C3C[C@H](F)C4=CC(=O)C=CC4(C)[C@@]3(F)[C@@H](O)CC21C (some centres not stated),inactive
11,OCCN1CC(O)C(O)C(O)C1CO (configuration not stated),inactive
12,COc1cc2c(cc1O)CCN[C@@]21CS[C@H]2c3c(OC(C)=O)c(C)c4c(c3C(COC1=O)N1C2C2c3c(cc(C)c(OC)c3O)CC([C@@H]1O)N2C)OCO4 (some centres not stated),0.3 nM (active)
13,CC(CCC(=O)O)C1CCC2C3C(=O)C[C@@H]4CC(=O)CC[C@@]4(C)C3CC(=O)[C@]12C (some centres not stated),inactive
14,C[n+]1c2cc(N)ccc2cc2ccc(N)cc21,398 nM (active)
15,O=C(OC[C@@H]1O[C@@](O)(COC(=O)c2cccnc2)[C@H](OC(=O)c2cccnc2)[C@H]1OC(=O)c1cccnc1)c1cccnc1,inactive
16,O=[N+]([O-])O[C@H]1CO[C@H]2[C@@H]1OC[C@H]2O,inactive
17,COc1cccc(OC)c1C(=O)NC1C(=O)N2C1SC(C)(C)C2C(=O)O (configuration not stated),inactive
18,NC[C@@H]1O[C@H](OC2[C@@H](CO)O[C@@H](OC3[C@H](O)[C@H](N)C[C@H](N)[C@H]3OC3O[C@H](CO)[C@@H](O)[C@H](O)[C@@H]3N)[C@H]2O)C(N)[C@H](O)[C@@H]1O (some centres not stated),inactive
19,Cc1ccc(S(=O)(=O)NC(=O)NC(C)Cc2ccccc2)cc1 (configuration not stated),inactive
